Pf growth 96h: inhibits malaria parasite growth, 96 h; P. falciparum luciferase reporter growth, 96 h; Potency, µM (series often up to 28.7 µM), most hits filed as inhibitors; hit rate 6.9% among 320,000; AID 504834
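Erythrocytes infected with luciferase-expressing P. falciparum were dispensed at 2% hematocrit and 0.05% parasitemia (final), then incubated with compounds 96 hours at 37 C in 5% CO2. Luminescence after detection reagent addition reported growth.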
HCV inh: inhibitors of hepatitis C virus infection; Huh7.5.1 HCVcc-Cre infection, luciferase reporter, 44 h; Potency, µM (series often up to 41.8 µM), usual class: inhibitors; hit rate 3.4% among 340,000
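Cells seeded at 1,000/well and cultured 4 h, then compounds added followed by HCVcc-Cre virus (~0.5 moi). After 44 h further culture, luciferase substrate was added, plates held 15 min at room temperature, and luminescence read for 15 sec.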
AMA1 RON2 block: AMA1-RON2 (P. falciparum) interaction inhibition | AID 720542 | AlphaScreen AMA1-biotinylated RON2 peptide binding | hit rate 0.2% among 360,000 | Potency, µM (top dose mostly 58.2 µM), most hits filed as inhibitors; further: nearly all actives have a fitted effect of over 45% in size
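AMA1 (3D7) with his tag at 25 nM final met compounds first, then biotinylated RON2 peptide at 25 nM; detection used donor plus acceptor beads, 10 µg/mL apiece, read by AlphaScreen after 30 min at room temperature.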
Pf growth 48h: P. falciparum growth inhibition at 48 hours (one generation); AID 504832; Potency, µM (titrated, usually from 28.7 µM), most hits filed as inhibitors; hit rate 5.9% among 310,000; P. falciparum luciferase growth in erythrocytes, 48 h
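Cell-based growth assay: transgenic P. falciparum expressing firefly luciferase, cultured in red cells within RPMI 1640 containing 0.5% w/v Albumax, 24 mM bicarbonate and gentamycin. A drop in luciferase activity indicates inhibition.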
Of the large screens only hits and unclear results are named; the others gave an inactive call. A selection: hits, their analogues and other compounds. The true share with any hit is near 11%. The call rests on the fitted dose curve; in most records, active means well fitted curve in the direction sought with a large enough effect; inconclusive means small, poorly fitted or top-dose-only effect, or another doubt; inactive means no such curve, though single readings can be large; an effect the other way counts as inactive or inconclusive.

NC(=O)c1cc(NC(=O)c2ccc(NS(=O)(=O)c3cccs3)cc2)cc(C(N)=O)c1	HCV inh inconclusive
CCN(CC)S(=O)(=O)c1ccc(C(=O)NNC(=O)c2cccs2)cc1	Pf growth 96h 0.15µM
CCCCCN=C(N)N/N=C/c1c[nH]c2ccc(OC)cc12	Pf growth 96h 3.01µM, HCV inh inconclusive, Pf growth 48h 3.01µM
Cn1c(-c2nonc2N)nc2ccccc21	Pf growth 96h 10µM
Cc1cccc(N2CCN(C(=O)c3cc(S(=O)(=O)N4CCCC4)cn3C)CC2)c1C	Pf growth 96h inconclusive, HCV inh inconclusive, Pf growth 48h 9.28µM
Cc1ccc(OCCCn2ccnc2)cc1C	Pf growth 48h inconclusive
Cc1cccc(Sc2ccc([N+](=O)[O-])cc2[N+](=O)[O-])n1	Pf growth 96h 8.3µM, Pf growth 48h inconclusive
CN1/C(=C\C=C2/SC(=S)N(CC(=O)O)C2=O)C(C)(C)c2ccccc21	Pf growth 96h inconclusive, AMA1 RON2 block 20µM
CC(=O)COC(=O)C1=NN(c2ccccc2)C(=O)CC1	none
CC1CN(c2ccc([N+](=O)[O-])nc2)CC(C)O1 (stereo not given)	none
Cc1cc(Oc2nc3c(C)cccn3c(=O)c2/C=C(\C#N)S(=O)(=O)c2ccccc2)ccc1Cl	Pf growth 96h 2.3µM, Pf growth 48h inconclusive
COc1cc(NC(=S)N2CCN(S(C)(=O)=O)CC2)cc(OC)c1	Pf growth 96h inconclusive
CCOC(=O)c1sc2nc(N3CCCC3)c3c(c2c1N)CC(C)(C)OC3	HCV inh inconclusive (no result: Pf growth 96h, Pf growth 48h)
COc1ccc(Cl)cc1NC(=O)CN(C)C(=O)c1ccc(N2CCCCC2)c([N+](=O)[O-])c1	Pf growth 96h inconclusive, HCV inh inconclusive, Pf growth 48h 13.1µM
COc1ccccc1C(=O)COC(=O)c1cc(S(=O)(=O)N2CCCCC2)ccc1N1CCOCC1	Pf growth 96h inconclusive, Pf growth 48h 9.28µM
COC(=O)[C@H](CC(C)C)NC(=O)NC1CCCCC1C (stereo not given in full)	none (no result: Pf growth 96h)
COc1cccc(N2CCN(C(=O)c3cc(-c4ccc(F)cc4)[nH]c3C)CC2)c1	Pf growth 48h inconclusive
O=C(NC1CCCCC1)C(c1cc2c(cc1[N+](=O)[O-])OCO2)N1CCCCC1 (stereo not given)	Pf growth 96h 13µM, Pf growth 48h inconclusive (no result: HCV inh, AMA1 RON2 block)
CCOC(=O)[C@]12CCCC=C1N(CCc1ccc(OC)c(OC)c1)C(=O)[C@H](CC(=O)N1CCCC1)C2	none (no result: Pf growth 96h, HCV inh, Pf growth 48h)
CCN1C(=O)c2ccccc2Sc2ccc(C(=O)NCCCN3CCCCC3)cc21	Pf growth 96h 10µM, HCV inh inconclusive
COc1ccc(CC(=O)Nc2ccc(S(=O)(=O)Nc3cc(C)nc(C)n3)cc2)cc1OC	none (no result: Pf growth 96h, HCV inh, Pf growth 48h)
CC(C)(C)c1cc[n+](C2=C([O-])c3ccccc3C(=O)/C2=N\S(=O)(=O)c2ccccc2)cc1	Pf growth 96h 4.1µM, Pf growth 48h 3.7µM
CCN1CCN(S(=O)(=O)c2ccc(Cl)c(C(=O)NCc3nc4ccccc4[nH]3)c2)CC1	none (no result: Pf growth 96h, Pf growth 48h)
Cc1ccc(C)c(NC(=O)C2C3CCCC2C3c2ccccc2)c1 (stereo not given)	Pf growth 96h 11.7µM
CC(C(=O)c1c[nH]c2ccccc12)N1CCN(C(=O)c2ccco2)CC1 (stereo not given)	Pf growth 96h 2.08µM, Pf growth 48h 1.85µM
CCN(CC)c1ccc(/C=C(/C#N)c2nc3ccccc3[nH]2)c(OC(C)C)c1	Pf growth 96h inconclusive, HCV inh 2µM, Pf growth 48h inconclusive
Cc1cccc(C(c2c(C)nn(-c3ccccc3)c2N)c2c(C)nn(-c3ccccc3)c2N)c1	Pf growth 96h inconclusive
CCC[C@H]1C[C@H](C(=O)N[C@@H]([C@H]2O[C@@H](SC)[C@@H](O)[C@@H](O)[C@@H]2O)[C@H](C)Cl)N(C)C1	Pf growth 96h 0.0338µM, Pf growth 48h 0.19µM (no result: HCV inh, AMA1 RON2 block)
Cc1nc2cc(NC(=O)c3ccc(Br)s3)ccc2s1	HCV inh 11.2µM
CS(=O)(=O)Nc1cccc(C2=NN(C(=O)c3ccccc3Cl)C(c3ccccc3O)C2)c1 (stereo not given)	Pf growth 96h inconclusive
CC(Sc1nnnn1-c1ccccc1)C(=O)Nc1ccc(Cl)cn1 (stereo not given)	HCV inh inconclusive, Pf growth 48h inconclusive
Cc1ccc(-c2nc(NCCN(C)C)c3ccccc3n2)cc1	Pf growth 48h inconclusive
CCc1ccc(-c2cc(C(F)(F)F)n3nc(C(=O)Nc4c(C)nn(Cc5ccc(F)cc5)c4C)cc3n2)s1	HCV inh 1.58µM, Pf growth 48h inconclusive
CCC(C)(C#CCN1CCCCC1)OCCC#N (stereo not given)	Pf growth 96h inconclusive
COc1ccc2nc(C)c3c(c2c1)OC(C)C3 (stereo not given)	none
O=C(OCC(=O)c1c[nH]c2ccccc12)c1ccc(Br)o1	none (no result: Pf growth 96h)
CCC(CO)(C(=O)OC1CC2CCC(C1)N2C)c1ccccc1 (stereo not given)	Pf growth 96h 11.7µM
COc1ccc(CCn2c(C)cc(C(=O)CN3C(=O)C(=O)N(Cc4ccco4)C3=O)c2C)cc1	Pf growth 96h inconclusive, HCV inh inconclusive, Pf growth 48h inconclusive
NC(N)=N/N=C/c1ccccc1Cl	Pf growth 96h 10.4µM, Pf growth 48h 11.7µM
O=C(C1CCCN(S(=O)(=O)Cc2ccccc2)C1)N1CCc2ccccc21 (stereo not given)	none (no result: Pf growth 48h)
CCCCC[n+]1ccn(C2=C([O-])c3ccccc3C(=O)/C2=N\S(=O)(=O)c2ccccc2)c1	Pf growth 96h 5.9µM, HCV inh inconclusive, Pf growth 48h 2.9µM
O=C(Nc1nc(-c2ccccn2)cs1)c1ncc(Cl)c(Cl)c1Cl	Pf growth 96h 13.1µM, AMA1 RON2 block inconclusive, Pf growth 48h inconclusive
CN(CC(=O)Nc1ccc(Cl)c(C(F)(F)F)c1)C(=O)c1ccccc1SCC(=O)N1CCCC1	HCV inh inconclusive (no result: Pf growth 96h, Pf growth 48h)
COc1cc(NC(=O)c2ccco2)c(C(=O)OCC(=O)c2c[nH]c3ccccc23)cc1OC	Pf growth 96h 2.33µM, HCV inh inconclusive, Pf growth 48h 4.15µM
Brc1ccc(-[n+]2c(-c3ccccc3)cc(-c3ccccc3)cc2-c2ccccc2)cc1	Pf growth 96h 0.83µM, HCV inh inconclusive, Pf growth 48h 1.9µM
COc1ccc(N=C2S/C(=C\c3cc(C)n(C)c3C)C(=O)N2C)cc1	Pf growth 96h 9.3µM, HCV inh 11µM, Pf growth 48h inconclusive
COc1ccc(NC(=O)C2CCCN2C(=O)NC2CCCCC2)cc1 (stereo not given)	none
